Experimental data taken from the supplement of paper PMC6992640.
Counter-ions that a name gives are not always drawn. ± gives the standard deviation of the averaged measurements.

Tests used:
Assay in all cases: cell viability (% of vehicle); higher = less cytotoxic
Details in all cases: 10 µM; 72 h
[1] = test system: HCI01 (cells of a triple-negative basal-like breast cancer xenograft)
[2] = test system: HCI03 (cells of an ER-positive luminal breast cancer xenograft)
[3] = test system: HCI09 (cells of a triple-negative luminal androgen receptor type breast cancer xenograft)
[4] = test system: HCI11 (cells of an ER-positive luminal breast cancer xenograft)
[5] = test system: HCI13 (cells of an ER-positive luminal breast cancer xenograft)
[6] = test system: HCI16 (cells of a triple-negative basal-like breast cancer xenograft)
[7] = test system: UCD52 (cells of a triple-negative basal-like breast cancer xenograft)
[8] = test system: WHIM2 (cells of a triple-negative basal-like breast cancer xenograft)
[9] = test system: WHIM30 (cells of a triple-negative basal-like breast cancer xenograft)
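Further: PDX cells carrying CMV promoter-driven luciferase, viability read as total photon flux per second by IVIS imaging following D-luciferin, vehicle control 0.1% DMSO.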

Row | Compound | cell viability [1] | cell viability [2] | cell viability [3] | cell viability [4] | cell viability [5] | cell viability [6] | cell viability [7] | cell viability [8] | cell viability [9]
1 | O=C(CCc1ccc(O)cc1)c1c(O)cc(O)cc1OC1OC(CO)C(O)C(O)C1O (stereo not given) [Phloridzin] | 104 ± 31 | 123 | 98.1 ± 10 | 97.7 | 106 ± 6.1 | 115 | 105 ± 4.7 | 96.2 ± 9.1 | 97.2 ± 7.4
2 | Cl.c1ccc2c(c1)CCCC2C1=NCCN1 (stereo not given) [Tetrahydrozoline HCl] | 114 ± 3.1 | 116 | 97.1 ± 17 | 106 | 86.8 ± 1.9 | 108 | 89.5 ± 2 | 101 ± 21 | 115 ± 2.9
3 | CN(CC=CC#CC(C)(C)C)Cc1cccc2ccccc12 [Terbinafine] | 105 ± 5.9 | 114 | 136 ± 70 | 108 | 111 ± 26 | 139 | 106 ± 3 | 73.1 ± 24 | 117 ± 3.4
4 | Cc1ccc(NC(=O)c2ccc(CN3CCN(C)CC3)cc2)cc1Nc1nccc(-c2cccnc2)n1 [Imatinib (STI571)] | 87.1 ± 42 | 156 | 86.31 ± 0.75 | 89.4 | 108 ± 5.6 | 98.9 | 89.2 ± 1.7 | 91.7 ± 19 | 104 ± 12
5 | Nc1nc(Cl)nc2c1ncn2C1CC(O)C(CO)O1 (stereo not given) [Cladribine] | 95.8 ± 7.4 | 118 | 94.6 ± 26 | 104 | 128 ± 34 | 58.3 | 110 ± 15 | 106 ± 34 | 78.8 ± 8.9
6 | COc1ccccc1N1CCN(CCCNc2cc(=O)n(C)c(=O)n2C)CC1.Cl [Urapidil HCl] | 96.7 ± 8.1 | 125 | 89.54 ± 0.6 | 80.2 | 93.3 ± 1.2 | 105 | 97.6 ± 7.3 | 98.8 ± 5.4 | 111 ± 3.3
7 | CNCC(O)c1cccc(O)c1.Cl (stereo not given) [Phenylephrine HCl] | 110 ± 2.1 | 126 | 103 ± 22 | 105 | 78 ± 4.8 | 97.2 | 87.5 ± 4.1 | 86.1 ± 7.8 | 109 ± 7.6
8 | CN[C@H](CC(C)C)C(=O)N[C@H]1C(=O)N[C@@H](CC(N)=O)C(=O)N[C@H]2C(=O)N[C@H]3C(=O)N[C@H](C(=O)N[C@H](C(=O)O)c4cc(O)cc(O)c4-c4cc3ccc4O)[C@H](O)c3ccc(c(Cl)c3)Oc3cc2cc(c3O[C@@H]2O[C@H](CO)[C@@H](O)[C@H](O)[C@H]2O[C@H]2C[C@](C)(N)[C@H](O)[C@H](C)O2)Oc2ccc(cc2Cl)[C@H]1O [Vancomycin hydrochloride] | 125 ± 1.7 | 110 | 146 ± 38 | 92.4 | 195 ± 13 | 167 | 122 ± 7.7 | 107 ± 4.2 | 148 ± 22
9 | COc1ccc(C2(C#N)CCC(C(=O)O)CC2)cc1OC1CCCC1 (stereo not given) [Cilomilast] | 120 ± 9.7 | 114 | 89 ± 22 | 88.4 | 104 ± 9.8 | 146 | 103 ± 12 | 117 ± 8.9 | 113.9 ± 0.63
10 | CCOC(=O)c1ccc(OC(=O)CCCCCN=C(N)N)cc1.CS(=O)(=O)O [Gabexate mesylate] | 170 ± 9.1 | 122 | 98 ± 3.2 | 147 | 96.8 ± 1.2 | 159 | 142 ± 6.2 | 111 ± 10 | 180 ± 27
